# Results with a measured potency or affinity are listed apart. Unmarked numbers belong to inactive results.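 Rule for the calls: active = signal-lowering compounds whose fitted half-maximal concentration is at or below twice the top tested dose in every run; inconclusive = runs disagree, flat 30 to 70% inhibition, or poor curve fit; inactive = the rest.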
# Target: Protein S100-A4 (Homo sapiens) (UniProt P26447)
# Assay: S100A4-myosin IIA binding inhibitor potency, dose response, biochemical, fluorescence polarization, cherry-picked hits (AID 687001);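 note: 0% = DMSO neutral control wells and -100% = TFP positive control wells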
# Details: FP, S100A4/TAMRA-myosin IIA peptide binding; series mostly up to 11 µM; activity change, negative = inhibition: at the top concentration
# Protein S100-A4 (Homo sapiens), sequence (P26447 whole entry, looked up): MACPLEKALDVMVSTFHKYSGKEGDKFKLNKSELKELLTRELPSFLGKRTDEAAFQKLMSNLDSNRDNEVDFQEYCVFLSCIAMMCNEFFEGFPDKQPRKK
row,SMILES,"activity change, negative = inhibition [%]"
1,COC(=O)C[C@H]1CC[C@@H](NC(=O)Nc2cccc(OC)c2)[C@@H](CO)O1,-1.56
2,C[C@@H]1CN([C@H](C)CO)C(=O)CCCn2nncc2CO[C@@H]1CN(C)S(=O)(=O)c1ccc2ccccc2c1,-2.22
3,Cc1cc(C(=O)CSc2nc(N)cc(=O)[nH]2)ccc1F,-2.31
4,COc1ccc(C)cc1NS(=O)(=O)c1ccc2c(c1)N(C)CCO2,-2.05
5,O=C(/C=C/c1ccccc1)Nc1cc(S(=O)(=O)N2CCOCC2)ccc1N1CCOCC1,3.07
6,O=C(NCC[C@H]1CC[C@H](NS(=O)(=O)c2ccccc2)[C@@H](CO)O1)c1cc(Cl)cc(Cl)c1,5.01
7,C[C@@H]1CN([C@@H](C)CO)C(=O)c2cc(C#C[C@@H](C)O)cnc2O[C@H]1CN(C)C(=O)Cc1ccncc1,21
8,CCNC(=O)[C@@H]1[C@@H](CO)[C@@H]2Cn3c(ccc(-c4ccccc4)c3=O)[C@@H]2N1CC,-3.86
9,COc1cc2cnc(-c3ccccc3F)cc2cc1OC,-1.06
10,CNc1nc(-c2ccc(S(=O)(=O)N3CCCCC3)cc2)cs1,-4.15
11,COc1ccc(C(=O)O)cc1S(=O)(=O)Nc1ccccc1-c1ccccc1,6.38
12,CCCCCN(C(=O)CCC(=O)OCC(=O)Nc1cccc(SC)c1)c1c(N)n(CCCC)c(=O)[nH]c1=O,-0.499
13,COc1cc(OC)cc(C(=O)N2CCCc3ccccc32)c1,-4.36
14,C[C@@H](NC(=O)C[C@@H]1CC[C@H](NC(=O)C2CCC2)[C@H](CO)O1)c1ccccc1,0.215
15,Cc1ccc(S(=O)(=O)NCCC(=O)NCC(=O)Nc2c(C)cccc2C)cc1C,-0.925
16,CCc1ccc(C(=O)COC(=O)c2ccco2)cc1,-1.4
17,S=c1[nH]nc(-c2cc(-c3ccsc3)n[nH]2)n1-c1ccccc1,6.13
18,Nc1cnccc1C(=O)O,-26.8
19,CC1Cc2ccccc2N1NC(=O)c1ccc(Cl)c(S(N)(=O)=O)c1 (centres undefined),-3.85
20,COc1cc(OC)c2ccc(=O)oc2c1C(CC(=O)N1CCN(c2ccccc2)CC1)c1ccc2c(c1)OCO2 (centres undefined),2.27

row,SMILES,"activity change, negative = inhibition [%]"
1,CCN1C(=O)[C@H]2[C@@H](c3ccc(-c4ccc5c(c4)OCO5)c(OC)c3)N[C@@](C)(C(=O)OC)[C@H]2C1=O,-4.5
2,CCOC(=O)[C@]12CCC=C1N(Cc1ccc3c(c1)OCO3)C(=O)[C@H](CC(=O)NCc1cccc(C(F)(F)F)c1)C2,-1.06
3,C[C@@H]1CN([C@@H](C)CO)C(=O)c2cccc(NC(=O)Nc3cccc4ccccc34)c2O[C@H]1CN(C)C(=O)Nc1ccccc1,-1.27
4,Cc1cc2c(cc1S(=O)(=O)N1CCN(c3cccc(C)c3C)CC1)OCCN2C,-3.16
5,CC(C(=O)NC1CCCCC1)N1C(=O)c2cccc3cccc1c23 (centres undefined),-1.77
6,CC(C)n1nnnc1C1c2ccccc2C(=O)N1Cc1cccc(F)c1 (centres undefined),1.19
7,O=C(CSc1ccsc1[N+](=O)[O-])NCc1ccccc1,19.1
8,O=C(CN1C(=O)NC2(CCCCCCC2)C1=O)Nc1c(Cl)cccc1Cl,-3.09
9,CCC(=O)Nc1ccc2c(c1)OC[C@H](C)N(Cc1ccccc1C(=O)O)C[C@H](C)[C@@H](OC)CN(C)C2=O,-3.14
10,Cn1c2ccccc2c(=O)c2ccc(C#Cc3ccc(N)cc3)cc21,35.4
11,CC(=O)Nc1ccccc1-c1nc2cc(C#N)c(C#N)cc2[nH]c1=O,1.14
12,CCCC(=O)Nc1ccc2c(c1)C(=O)N(C)C[C@H](OC)[C@H](C)CN(Cc1ccccc1)[C@@H](C)CO2,2.23
13,CC(C)CC#Cc1ccc2c(c1)O[C@@H](CN(C)C(=O)Nc1ccccc1)[C@@H](C)CN([C@H](C)CO)S2(=O)=O,9.65
14,COc1ccc(C=O)cc1COc1ccc2c(c1)OCO2,-4.28
15,O=C1[C@H]2[C@@H](c3ccc(F)cc3)N3C(=O)N(c4cccc(Br)c4)C(=O)[C@@]3(Cc3ccccc3)[C@H]2C(=O)N1C1CCCCC1,-1.44
16,CN(C)Cc1cn(CC[C@H]2CC[C@H](NC(=O)Cc3cccnc3)[C@H](CO)O2)nn1,-0.327
17,NC(=O)c1cc(S(=O)(=O)Nc2cccc(Cl)c2)cs1,-0.185
18,O=C(C[C@H]1CC[C@H](NC(=O)Nc2ccccc2F)[C@@H](CO)O1)NCc1ccc(-c2ccccc2)cc1,0.931
19,Cc1ccc(S(=O)(=O)NCCC(=O)NCc2ccccn2)cc1,2.35

# Reference: PubChem BioAssay AID687001 (Broad Institute, 2013)
